In the library only some 7.4% were active in any assay of this set; here they are far more common.
HEK cytotox: HEK 293 cell cytotoxicity; HEK 293 viability, ATP luminescence (CellTiter-Glo), 48-72 h; Potency, µM (top dose mostly 115 µM), for inactives: at the top dose activity change, negative = cytotoxicity, hits mostly inhibitors; actives 6.6% (n = 94,000); AID 1345083; note: % is set by controls: 0 for no effect and ±100 for the full control effect; nearly all actives have a fitted effect of over 60% in size
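Viability of HEK 293 cells, plated at 250 cells/well, was judged by cellular ATP after compound treatment for 48 or 72 hr. Luminescence was imaged 10 min after CellTiter-Glo addition at room temperature.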
3T3 cytotox: kills NIH 3T3 cells | Potency, µM (series often up to 96.7 µM), for inactives: at the top dose activity change, negative = cytotoxicity, hits mostly inhibitors | NIH 3T3 viability, CellTiter-Glo ATP luminescence, 48-72 h | actives 4.3% (n = 94,000); note: % is set by controls: 0 for no effect and ±100 for the full control effect; nearly all actives have a fitted effect of over 55% in size
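Cytotoxicity is measured as loss of cellular ATP: NIH 3T3 cells (400/well) are exposed to compound for 48 or 72 hr at 37 °C, then CellTiter-Glo luminescence is imaged after 10 min at room temperature.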
hNpr1 antagonist: human Npr1 receptor antagonism. Potency, µM (titrated, usually from 46.3 µM), inactives show at the top dose activity change, negative = inhibition, actives largely listed as inhibitors. HEK293 hNpr1 GloSensor cGMP, ANP-stimulated luminescence. actives 1.6% (n = 76,000); calls by dose curve; note: % is set by controls: 0 for no effect and ±100 for the full control effect; nearly all actives have a fitted effect of over 60% in size
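HEK293 cells stably expressing human Npr1 and cGMP GloSensor pGS-40F, loaded 2 h with 2% GloSensor reagent, given compound 30 min at room temperature. Luminescence read before and 20 min after 0.1 nM hNppA.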
SNCA expr inhib: SNCA gene expression inhibition. HEK-293 SNCA-luciferase knock-in, luminescence, 24 h. Potency, µM (doses to about 57.2 µM), inactives show at the highest dose activity change, negative = inhibition, most hits filed as inhibitors. actives 0.17% (n = 140,000). AID 1671194;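 note: plate controls were DMSO cells for no effect and cell-free wells for full effect; nearly all actives have a fitted effect of over 45% in size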
SNCA viab count: reduces viability of HEK-293 SNCA reporter cells; HEK-293-SNCA-luc viability, GF-AFC fluorescence, 24 h; Potency, µM (titrated, usually from 57.1 µM), for inactives: at the top dose activity change, negative = cytotoxicity, usual class: cytotoxic; actives 0.12% (n = 150,000); AID 1671193;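 note: 0% = DMSO-treated cells and -100% = medium-only wells without cells; nearly all actives have a fitted effect of over 30% in size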
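Cytotoxicity counterscreen: after 24 h compound treatment of genome-edited SNCA-luciferase HEK-293 cells, live-cell protease substrate GF-AFC read by fluorescence after 30 min; activity scaled between DMSO (0%) and medium-only (-100%), curves Hill-fitted.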
Luciferase inh: Photinus pyralis luciferase inhibition. actives 2.5% (n = 76,000). Potency, µM (titrated, usually from 115 µM), most hits filed as inhibitors. AID 1347043. P08659. purified P. pyralis luciferase, luminescence, biochemical; note: % is set by controls: 0 for no effect and ±100 for the full control effect; nearly all actives have a fitted effect of over 65% in size
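Luminescence read by CCD imager after adding enzyme (10nM final) to wells holding compound, titrated in qHTS. Substrates 10uM each D-luciferin and ATP; buffer 50mM Tris acetate pH 7.5, 10mM Mg acetate, Tween-20, BSA.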
Npr1 antag conf: confirmation of human Npr1 natriuretic peptide receptor antagonists; shares compounds with hNpr1 antagonist; HEK293 hNpr1 cGMP GloSensor luminescence, ANP-stimulated; AID 1347044; Potency, µM (highest dose often 57.6 µM), for the others: at the top dose activity change, negative = inhibition, hits mostly inhibitors; actives 76% (n = 1,400); calls by dose curve; note: nearly all actives have a fitted effect of over 70% in size
Npr2 selectivity: hNpr2 antagonism, selectivity versus Npr1. Potency, µM (titrated, usually from 57.6 µM), without a hit: at the highest dose activity change, negative = inhibition, usual class: inhibitors. shares compounds with hNpr1 antagonist. AID 1347046. actives 67% (n = 1,400). HEK293 hNpr2 GloSensor cGMP luminescence, CNP-stimulated; calls by dose curve; note: nearly all actives have a fitted effect of over 70% in size
Target sequence (P20594 whole entry, looked up): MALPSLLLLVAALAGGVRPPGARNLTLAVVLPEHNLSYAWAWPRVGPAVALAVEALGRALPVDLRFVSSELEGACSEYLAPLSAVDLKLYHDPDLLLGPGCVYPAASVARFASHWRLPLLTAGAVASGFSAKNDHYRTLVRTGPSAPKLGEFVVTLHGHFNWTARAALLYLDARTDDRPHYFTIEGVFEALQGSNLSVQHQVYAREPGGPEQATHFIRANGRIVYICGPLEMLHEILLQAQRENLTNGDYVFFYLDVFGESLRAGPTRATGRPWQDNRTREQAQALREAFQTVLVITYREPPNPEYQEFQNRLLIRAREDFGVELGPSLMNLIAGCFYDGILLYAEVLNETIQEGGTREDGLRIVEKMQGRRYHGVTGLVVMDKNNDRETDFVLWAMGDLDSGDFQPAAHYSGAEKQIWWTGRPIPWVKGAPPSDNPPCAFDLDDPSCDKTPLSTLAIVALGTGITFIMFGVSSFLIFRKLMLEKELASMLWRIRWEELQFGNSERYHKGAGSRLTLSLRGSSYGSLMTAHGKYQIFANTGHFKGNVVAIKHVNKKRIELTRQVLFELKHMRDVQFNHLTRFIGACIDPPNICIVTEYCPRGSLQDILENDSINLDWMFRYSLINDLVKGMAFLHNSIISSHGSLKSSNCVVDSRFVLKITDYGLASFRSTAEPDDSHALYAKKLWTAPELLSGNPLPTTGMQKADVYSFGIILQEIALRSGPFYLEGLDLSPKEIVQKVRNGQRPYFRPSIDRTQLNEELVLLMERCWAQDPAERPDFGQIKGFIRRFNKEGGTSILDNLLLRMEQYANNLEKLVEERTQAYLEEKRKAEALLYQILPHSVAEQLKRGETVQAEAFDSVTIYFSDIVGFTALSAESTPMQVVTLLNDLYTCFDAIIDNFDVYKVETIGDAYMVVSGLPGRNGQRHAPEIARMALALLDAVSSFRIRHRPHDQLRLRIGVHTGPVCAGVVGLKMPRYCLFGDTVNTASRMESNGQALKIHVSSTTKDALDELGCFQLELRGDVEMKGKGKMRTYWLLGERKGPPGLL
FLuc counter: FLuc enzyme inhibition, Npr1 counter-screen; shares compounds with hNpr1 antagonist; purified FLuc enzyme, luminescence, Km substrate; Potency, µM (series often up to 57.6 µM), without a hit: top-dose activity change, negative = inhibition, most hits filed as inhibitors; actives 0.7% (n = 1,400); AID 1347047; note: 0% is about no effect
GloSensor ctrl: reduces cGMP signal in GloSensor control cells; shares compounds with hNpr1 antagonist; HEK293 GloSensor cGMP, SNP-stimulated, luminescence; actives 69% (n = 1,400); Potency, µM (highest dose often 57.6 µM), for inactives: top-dose activity change, negative = inhibition, hits mostly inhibitors; calls by dose curve; note: % is set by controls: 0 for no effect and ±100 for the full control effect; nearly all actives have a fitted effect of over 70% in size
An asterisk follows results filed as active; [ ] = another dose, or the depositor's remark. Unless noted, calls come from the whole dose curve; as a rule, active = well fitted curve in the direction sought with a large enough effect; inconclusive = small, poorly fitted or top-dose-only effect, or another doubt; inactive = no such curve, though single readings can be large; an effect the other way counts as inactive or inconclusive. Potency is the fitted concentration of half-maximal effect.

For CCN1CCN(C(=O)c2ccc(-c3nnc4ccc(NC(=O)C5CCC5)cn34)cc2)CC1 the results were HEK cytotox inconclusive, 3T3 cytotox -5%, hNpr1 antagonist 3%, SNCA expr inhib 13%, SNCA viab count 8% and Luciferase inh inconclusive.
O=C(NC1CCCC1)NC1CCCN(c2ccc3nnc(-c4ccccc4)n3n2)C1 (stereo not given) was read as HEK cytotox -16% and 3T3 cytotox -18%.
CN(Cc1cnccn1)C(=O)CC(c1ccccc1)c1ccccc1Cl (stereo not given) was read as HEK cytotox inconclusive, 3T3 cytotox -6%, hNpr1 antagonist 1%, SNCA expr inhib -12%, SNCA viab count -16% and Luciferase inh inactive.
Screening Fc1ccccc1-c1noc(-c2nc(-c3ccccc3F)no2)n1 returned HEK cytotox -6%, 3T3 cytotox inactive, hNpr1 antagonist 3%, SNCA expr inhib 37%, SNCA viab count 0% and Luciferase inh inactive.
Screening CCOc1ccccc1CN1CCC2(CCN(C(=O)c3ccccc3)CC2)Oc2ccccc21 returned HEK cytotox -15%, 3T3 cytotox -9%, hNpr1 antagonist -8%, SNCA expr inhib -28%, SNCA viab count -8% and Luciferase inh inactive.
Cc1ccccc1SC1CCN(c2cc(C3CC(O)C3)ncn2)CC1 (stereo not given) was read as HEK cytotox inconclusive, 3T3 cytotox inconclusive, hNpr1 antagonist 2.8µM*, SNCA expr inhib inconclusive, SNCA viab count -17%, Luciferase inh inactive, Npr1 antag conf 4.8µM*, Npr2 selectivity 6.1µM*, FLuc counter 1% and GloSensor ctrl 3.9µM*.
`COc1cccc(NC(=O)[C@@H]2OCC(=O)N(C3CC3)[C@H]2c2ccccc2)c1` gave HEK cytotox -6%, 3T3 cytotox -16%, SNCA expr inhib -8% and SNCA viab count 9%.
For Cc1nn2c(c1-c1ccccc1Oc1ccccc1)N(Cc1ccc(C(=O)O)s1)CCC2 the results were HEK cytotox 32µM*, 3T3 cytotox 32µM*, hNpr1 antagonist inconclusive, SNCA expr inhib 13µM*, SNCA viab count inconclusive, Luciferase inh inactive, Npr1 antag conf inconclusive, Npr2 selectivity inconclusive, FLuc counter 1% and GloSensor ctrl inconclusive.
